APOBEC3A inh: APOBEC3A ssDNA deaminase inhibitors, primary screen, selectivity assay for APOBEC3G inhibitor project, biochemical, FAM/TAMRA oligo cleavage fluorescence. DNA dC->dU-editing enzyme APOBEC-3A (Homo sapiens), P31941. recombinant A3A, FAM/TAMRA ssDNA deamination fluorescence. inhibition, % at 20 µM. 330,000 tested, 0.41% active. AID 493011, 2011;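 active means at least 40% inhibition at 20 µM here, with at most 30% in a related deaminase screen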
aDG glyco up: activators of alpha-DG glycosylation, primary screen, uHTS, Pro5-aDG cells, AlphaScreen; activation, % at 10 µM; 360,000 tested, 0.22% active; AID 624168, 2012; alpha-DG glycosylation AlphaScreen (IIH6); 0% Pro5, 100% B10-LARGE cell signal;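 active means activation of at least 8% versus controls, or a plate z-score of at least 8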;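 further: Pro5 are CHO cells carrying HIG-tagged alpha-DG that lacks glycosylation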
rCAG RNA binder: binders of r(CAG) RNA repeats, primary screen, biochemical, fluorescence; r(CAG) RNA repeat, TO-PRO-1 dye displacement fluorescence; inhibition, % at 3 µM; 370,000 tested, 1.3% active; AID 651821, 2012;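 active means inhibition above the plate cutoff, the mean of all test compounds on that plate plus 3 SD, cut at about 35% in these data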;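 further: higher means more dye released from RNA so lower well fluorescence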
PHOSPHO1 inh: PubChem AID 1565 | recombinant PHOSPHO1, absorbance phosphatase assay | inhibition, % at 13.3 µM | 290,000 tested, 1.1% active; in the data active means inhibition above about 60%
APOBEC3G inh: APOBEC3G DNA deaminase inhibitors, primary screen, biochemical, fluorescence, single-stranded DNA substrate, uHTS; DNA dC->dU-editing enzyme APOBEC-3G (Homo sapiens), Q9HC16; recombinant A3G, ssDNA deamination FAM/TAMRA fluorescence; inhibition, % at 20 µM; 330,000 tested, 0.28% active; AID 493012, 2011;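 active means inhibition of at least 40% at 20 µM, with no more than 30% in the related APOBEC3A deaminase screen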
Target sequence (Q9HC16 whole entry, looked up): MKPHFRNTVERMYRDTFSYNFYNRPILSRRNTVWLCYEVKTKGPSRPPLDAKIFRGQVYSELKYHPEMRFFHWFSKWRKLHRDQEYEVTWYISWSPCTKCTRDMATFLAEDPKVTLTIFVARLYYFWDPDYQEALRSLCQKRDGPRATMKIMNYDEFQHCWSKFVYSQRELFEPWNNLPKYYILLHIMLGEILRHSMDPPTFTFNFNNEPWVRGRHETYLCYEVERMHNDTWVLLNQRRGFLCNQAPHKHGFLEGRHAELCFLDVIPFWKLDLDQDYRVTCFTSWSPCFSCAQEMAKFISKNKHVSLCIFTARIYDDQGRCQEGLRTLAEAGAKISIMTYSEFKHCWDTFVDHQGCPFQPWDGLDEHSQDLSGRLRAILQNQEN
ALR H2O2 inh: inhibitors of human ALR sulfhydryl oxidase, primary screen, biochemical, H2O2 detection, HRP-luminol luminescence, single point; FAD-linked sulfhydryl oxidase ALR (Homo sapiens), P55789; purified ALR, DTT oxidation; inhibition, % (no concentration beside the values); 290,000 tested, 3.8% active; AID 485317, 2010;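 active means mean replicate inhibition above about 79%, with every replicate also reaching it, limit read from the data; inconclusive means only one of the two criteria met; inactive means mean below limit and not every replicate reaching it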
Target sequence (P55789 whole entry, looked up): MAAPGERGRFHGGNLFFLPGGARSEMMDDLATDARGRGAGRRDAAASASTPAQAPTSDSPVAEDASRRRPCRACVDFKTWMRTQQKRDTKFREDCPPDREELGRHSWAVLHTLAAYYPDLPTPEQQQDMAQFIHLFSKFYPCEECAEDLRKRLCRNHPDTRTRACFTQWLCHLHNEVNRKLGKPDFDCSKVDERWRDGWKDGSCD
Hits are given with their value. Most compounds without a hit are left out; they make up all but 5.4% or so of the library.

For c1coc(C2Nc3ccccc3C3OCCC23)c1 (centres undefined) the results were APOBEC3A inh inactive, aDG glyco up inactive, rCAG RNA binder inactive, PHOSPHO1 inh inactive, APOBEC3G inh inactive and ALR H2O2 inh inactive.
COc1ccc2nc(NC(=O)CSC3=NCCS3)sc2c1 was read as APOBEC3A inh inactive, aDG glyco up inactive, rCAG RNA binder inactive, PHOSPHO1 inh inactive, APOBEC3G inh inactive and ALR H2O2 inh 98.3.
CN1CCN(C(=O)c2ccc3c(=O)n(Cc4ccco4)c(=S)[nH]c3c2)CC1 was read as APOBEC3A inh inactive, aDG glyco up inactive, rCAG RNA binder inactive, PHOSPHO1 inh 69 and APOBEC3G inh inactive.
For O=C(CCS(=O)(=O)Cc1ccccc1)N1CCN(c2ccc([N+](=O)[O-])cc2)CC1 the results were APOBEC3A inh inactive, aDG glyco up inactive, rCAG RNA binder inactive, PHOSPHO1 inh inactive, APOBEC3G inh inactive and ALR H2O2 inh inactive.
For C[C@H](O)[C@@H]1CN2CCc3ccc(N4CCOCC4)cc3[C@@H]2C[C@@H]1N(C)C(=O)c1ccco1 the results were rCAG RNA binder inactive.
Cc1cccc(C(=O)N/C(=C\c2ccco2)C(=O)N2CCCC2)c1 was read as APOBEC3A inh inactive, aDG glyco up inactive, rCAG RNA binder inactive, PHOSPHO1 inh inactive, APOBEC3G inh inactive and ALR H2O2 inh 95.
`Cc1oc2c(O)c(O)ccc2c(=O)c1-c1ccc(Cl)cc1` gave APOBEC3A inh inactive, aDG glyco up inactive, rCAG RNA binder inactive, PHOSPHO1 inh inactive, APOBEC3G inh inactive and ALR H2O2 inh 99.
C=CCN1C(=O)c2n[nH]c(C(C)C)c2C1c1ccccc1 (centres undefined) was read as rCAG RNA binder inactive.
For Cc1ccccc1CN1CCCCC(NC(=O)c2cc(-c3ccccc3)no2)C1=O (centres undefined) the results were rCAG RNA binder inactive.
Screening Clc1nssc1=Nc1nncs1 returned APOBEC3A inh inactive, aDG glyco up inactive, rCAG RNA binder inactive, APOBEC3G inh 71 and ALR H2O2 inh inactive.
Screening O=C(NCc1cccs1)C(=O)NCC(c1ccco1)N1CCN(c2ccccc2)CC1 (centres undefined) returned APOBEC3A inh inactive, aDG glyco up inactive, rCAG RNA binder inactive, PHOSPHO1 inh inactive, APOBEC3G inh inactive and ALR H2O2 inh 97.8.
`CCOc1ccc(/C=C/C(=O)c2c(O)cc(C)oc2=O)cc1` gave APOBEC3A inh inactive, aDG glyco up inactive, rCAG RNA binder inactive, PHOSPHO1 inh inactive, APOBEC3G inh inactive and ALR H2O2 inh 95.
Screening Cc1noc(C)c1CSc1nnc(-c2ccccc2)n1Cc1ccco1 returned APOBEC3A inh inactive, aDG glyco up inactive, rCAG RNA binder inactive, PHOSPHO1 inh inactive, APOBEC3G inh inactive and ALR H2O2 inh inactive.
`O=C(CCn1c(=S)[nH]c2ccccc2c1=O)N1CCOCC1` gave APOBEC3A inh inactive, aDG glyco up inactive, rCAG RNA binder inactive, PHOSPHO1 inh inactive, APOBEC3G inh inactive and ALR H2O2 inh 85.
For COc1cc(OC)c(NC(C)C(=O)NCc2ccccc2)cc1Cl (centres undefined) the results were APOBEC3A inh inactive, aDG glyco up inactive, rCAG RNA binder inactive, PHOSPHO1 inh inactive, APOBEC3G inh inactive and ALR H2O2 inh 94.
`N#Cc1cccc(NC(=O)CNC(=O)Cc2ccccc2)c1` gave APOBEC3A inh inactive, aDG glyco up inactive, rCAG RNA binder inactive, PHOSPHO1 inh inactive, APOBEC3G inh inactive and ALR H2O2 inh inactive.
For O=C(c1ccccc1)N1CCCC(C(=O)N2CCc3ccccc3C2)C1 (centres undefined) the results were APOBEC3A inh inactive, aDG glyco up inactive, rCAG RNA binder inactive, PHOSPHO1 inh inactive, APOBEC3G inh inactive and ALR H2O2 inh inactive.
Cc1nc2ccc(C(=O)Nc3cccc(OCC(=O)N(C)C)c3)cn2c1N(C)CC1CCCCC1 was read as aDG glyco up inactive and rCAG RNA binder inactive.
For N=C1SC(CC(=O)Nc2ccc([N+](=O)[O-])cc2)C(=O)N1c1ccccc1 (centres undefined) the results were APOBEC3A inh inactive, aDG glyco up inactive, rCAG RNA binder inactive, PHOSPHO1 inh inactive, APOBEC3G inh inactive and ALR H2O2 inh inactive.
`COC(=O)c1sccc1NC(=O)Nc1cccc(C)c1C` gave APOBEC3A inh inactive, aDG glyco up inactive, rCAG RNA binder inactive, PHOSPHO1 inh 61, APOBEC3G inh inactive and ALR H2O2 inh inactive.
CC1(C)CC(=O)C2=C(C1)N(Cc1ccco1)C(=O)C2(NC(=O)c1ccc(Cl)cc1Cl)C(F)(F)F (centres undefined) was read as APOBEC3A inh inactive, aDG glyco up inactive, rCAG RNA binder inactive, PHOSPHO1 inh inactive, APOBEC3G inh inactive and ALR H2O2 inh 98.
Screening Cc1cc(C(=O)N2CCCC(Nc3ccc(F)cc3)C2)n(C)n1 (centres undefined) returned APOBEC3A inh inactive, aDG glyco up inactive, rCAG RNA binder inactive, PHOSPHO1 inh inactive, APOBEC3G inh inactive and ALR H2O2 inh inactive.
Screening CS(=O)(=O)N(Cc1ccccc1)c1ccc(C(=O)N2CCN(c3cccc(Cl)c3)CC2)cc1 returned APOBEC3A inh inactive, aDG glyco up inactive, PHOSPHO1 inh inactive, APOBEC3G inh inactive and ALR H2O2 inh inactive.
CCN1CCN(c2ccc(N=Cc3ccc(O)cc3O)cc2)CC1 was read as APOBEC3A inh inactive, aDG glyco up inactive, rCAG RNA binder inactive, PHOSPHO1 inh inactive, APOBEC3G inh inactive and ALR H2O2 inh 99.
O=C(CNc1ccc2ccccc2c1)N/N=C/c1ccc([N+](=O)[O-])o1 was read as APOBEC3A inh inactive, aDG glyco up 9.8, rCAG RNA binder inactive, PHOSPHO1 inh inactive, APOBEC3G inh inactive and ALR H2O2 inh inactive.
`O=C(CCc1ccc(O)cc1)N/N=C/c1coc2ccccc2c1=O` gave APOBEC3A inh inactive, aDG glyco up inactive, rCAG RNA binder inactive, PHOSPHO1 inh inactive, APOBEC3G inh inactive and ALR H2O2 inh 79.
O=C(N/N=C/c1ccc2c(c1)OCO2)c1ccc2c(c1)OCCO2 was read as APOBEC3A inh inactive, aDG glyco up inactive, rCAG RNA binder inactive, PHOSPHO1 inh inactive, APOBEC3G inh inactive and ALR H2O2 inh inactive.
`O=c1oc2cc(O)ccc2c2ccccc12` gave APOBEC3A inh inactive, aDG glyco up inactive, rCAG RNA binder inactive, PHOSPHO1 inh inactive, APOBEC3G inh inactive and ALR H2O2 inh 88.
For CC(C)OCCCNC(=O)c1sc(=S)n(C)c1N the results were APOBEC3A inh inactive, aDG glyco up inactive, rCAG RNA binder inactive, PHOSPHO1 inh inactive and APOBEC3G inh inactive.
Screening O=C(CCNC(=O)C1CCN(S(=O)(=O)c2ccc(F)cc2)CC1)NCCc1cccc(F)c1 returned APOBEC3A inh inactive, aDG glyco up inactive, rCAG RNA binder inactive, PHOSPHO1 inh inactive, APOBEC3G inh inactive and ALR H2O2 inh inactive.
For COc1ccccc1N1CCCSC1=Nc1ccccc1 the results were aDG glyco up inactive and rCAG RNA binder inactive.
